Cruzain Triton: inhibitors of Trypanosoma cruzi cruzain with detergent. purified cruzain, Z-FR-AMC fluorescence, 0.01% Triton. Potency, µM, for the others: max response, negative = inhibition, usual class: inhibitors. actives 0.43% (n = 200,000);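 further: plate controls were neutral wells for no effect and buffer without enzyme for full effect; nearly all actives have a fitted effect of over 40% in size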
Target sequence (P25779 123-467 limits assumed): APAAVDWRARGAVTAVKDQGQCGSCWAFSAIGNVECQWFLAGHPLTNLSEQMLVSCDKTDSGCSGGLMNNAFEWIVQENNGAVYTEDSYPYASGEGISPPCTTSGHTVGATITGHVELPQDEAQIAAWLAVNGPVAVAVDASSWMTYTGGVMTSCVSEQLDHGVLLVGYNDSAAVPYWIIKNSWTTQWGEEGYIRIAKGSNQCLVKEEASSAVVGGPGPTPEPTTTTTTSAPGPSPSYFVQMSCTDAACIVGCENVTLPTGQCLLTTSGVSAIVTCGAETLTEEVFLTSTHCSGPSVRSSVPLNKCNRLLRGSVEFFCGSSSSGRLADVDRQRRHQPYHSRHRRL
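Sodium acetate buffer (100 mM, pH 5.5) containing 5 mM DTT and 0.01% Triton X-100 hosted 1.5 nM cruzain and test compound for 15 min at room temperature. Cleavage of 2 uM Z-FR-AMC was then tracked by fluorescence.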
Cruzain inh noDet: blocks cruzain activity in detergent-free assay. P25779. purified cruzain, Z-FR-AMC fluorescence, no detergent. Potency, µM, for inactives: max response, negative = inhibition, most hits filed as inhibitors. actives 2.3% (n = 200,000);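 further: plate controls were enzyme without inhibitor for no effect and buffer without enzyme for full effect; nearly all actives have a fitted effect of over 40% in size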
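Purified cruzain at 1.5 nM, pre-incubated 15 min with compound at room temperature in 100 mM sodium acetate pH 5.5, 5 mM DTT, 0.00005% Triton X-100. Reaction started with 2 uM Z-FR-AMC; AMC fluorescence increase over 60 s gives rate.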
Active calls of the source: *; ? = inconclusive. Shown are actives, neighbours in structure and some others; about 2.6% of the full set was active somewhere. The call rests on the fitted dose curve; in most records, active means well fitted curve in the direction sought with a large enough effect; inconclusive means small, poorly fitted or top-dose-only effect, or another doubt; inactive means no such curve, though single readings can be large; an effect the other way counts as inactive or inconclusive. Potency means the concentration at half of the fitted maximal effect.

SMILES	Cruzain Triton	Cruzain inh noDet
COc1cc(OC)cc(N2C(=O)N(Cc3ccc(C(C)(C)C)cc3)c3ccccc3S2(=O)=O)c1	0.7%	3.98µM*
O=c1oc2ccc3ccccc3c2cc1-c1nnc(Nc2ccc(Cl)cc2Cl)s1	0.4%	5.8%
COC(=O)c1sccc1S(=O)(=O)N(CC(=O)Nc1c(C)cccc1C)c1ccc(C)c(C)c1	-3.9%	6.3%
Cc1nn(-c2ccc([N+](=O)[O-])cc2)c2c1C(c1cccc(Br)c1)N1C(=N2)C(=O)Nc2ccccc21 (stereo not drawn)	-2.9%	3.98µM*
COc1cc2c(cc1NC(=O)C(C)OC(=O)/C=C/c1ccc(OC(F)F)cc1)oc1ccccc12 (stereo not drawn)	-0.2%	31.6µM*
CCC12C(=O)C(CC)(C(c3ccccc3)=C1c1ccccc1)[C@@H]1C(=O)N(c3ccc(C)cc3)C(=O)C12 (stereo partly drawn)	-3.9%	?
CCc1ccc(OCC(=O)Nc2cc3oc4ccccc4c3cc2OC)cc1	0.3%	1.0%
N#Cc1cnn2cc(-c3ncc(C(F)(F)F)cc3Cl)cnc12	0.7%	1.4%
CC(=O)Oc1ccc(C(=O)[C@H]2[C@H]3C(=O)N(c4ccc5ccccc5c4)C(=O)[C@H]3[C@@H]3C=CC=NN32)cc1	-1.6%	?
O=C1[C@H]2[C@H]3C=C[C@@H](C4[C@H]3[C@@H]3C(=O)N(CN5CCSCC5)C(=O)[C@H]43)[C@H]2C(=O)N1CN1CCSCC1 (stereo partly drawn)	-0.3%	4.9%
CC1=Nc2cccc3cccc(c23)N1	-2.3%	-16.1%
O=C(Nc1ccc2[nH]c3c(c2c1)CCCC3)c1ccco1	-10.2%	-16.7%
CCn1c(NC(=O)Nc2cccc(C)c2C)cc2sccc21	-1.5%	25.1µM*
O=C(CN1C(=O)C(c2ccc(F)cc2)=NC12CCCCCC2)Nc1ccc(F)c(Cl)c1	-7.3%	-17.3%
CCC1CCCCN1C(=O)Cn1c(=O)n(-c2ccc(Cl)c(Cl)c2)c(=O)c2c(C)c(C(=O)N(C)C)sc21 (stereo not drawn)	0.3%	?
CCN1CC=C2C(C1)C(c1ccc(Cl)s1)C(C#N)=C(N)C2(C#N)C#N (stereo not drawn)	25.1µM*	25.1µM*
Cc1ccc(S(=O)(=O)c2cn(Cc3ccccc3Cl)c3ccc(F)cc3c2=O)cc1	-2.7%	-7.7%
Cn1nnc(NCc2cc(Br)ccc2OCc2cccs2)n1	-4.5%	31.6µM*
Cc1ccc(NC(=O)CSc2cn(CC(=O)N3CCCC3)c3ccccc23)cc1Cl	-6.6%	11.9%
O=C(CCCN1C(=O)/C(=C/c2ccccc2Cl)SC1=S)Nc1ccccn1	-6.9%	?
COC(=O)COc1ccc(S(=O)(=O)N2CCc3ccccc3C2)cc1C	-2.9%	7.7%
CC(C)(C)OC(=O)N1CCC(c2c(C(=O)N3CCC(c4ccccc4)C3)cnn2-c2cccc(Cl)c2)CC1 (stereo not drawn)	-6.4%	?
C=CCn1c(-c2ccccc2)c[nH]c1=S	2.0%	6.9%
COc1ccc(C(=O)Nc2ccc(-c3cc4ccccc4oc3=O)c(C)c2)cc1Br	-20.4%	25.1µM*
Oc1c(Br)cc2oc3c(c2c1CNCc1ccccc1)CCCC3	-7.8%	31.6µM*
SMILES	Cruzain Triton	Cruzain inh noDet
CC(C)COc1ccc(C(=O)Nc2scc(-c3ccc(Cl)cc3Cl)c2C(N)=O)cc1	-18.4%	10µM*
Cc1ccccc1N=Nc1ccc(O)c2ncccc12	0.1%	20µM*
COc1cc(/C=C(\C#N)c2nc3ccccc3[nH]2)cc(Br)c1OCc1ccc(F)cc1	-3.9%	25.1µM*
N#Cc1cccc(-n2c(-c3ccccc3)nnc2-c2ccccc2)c1C#N	-8.5%	?
O=C(Nc1ccc(Br)cc1)c1cc(-c2cccs2)nc2ccccc12	-6.0%	-1.9%
CC(C)c1ccc(NC(=O)CCNS(=O)(=O)c2ccc3c(c2)CCCC(=O)N3)cc1	-2.3%	-15.4%
CS(=O)(=O)N1CCN(c2ccccc2NC(=O)c2ccc(Cl)cc2)CC1	1.4%	-6.7%
O=C(O)[C@@H]1[C@H](C(=O)O)[C@H]2C(=O)C=C[C@H]1N2Cc1ccccc1	3.3%	6.1%
O=C(O)C(Cc1ccccc1)N1C(=O)/C(=C/c2ccccc2)SC1=S (stereo not drawn)	-13.2%	0.4%
C#CCSc1nc(-c2cccs2)ccc1C#N	-8.5%	-6.7%
Cc1ccc(N/N=C(\Cc2nc3ccccc3[nH]2)c2ccccc2)cc1	-3.0%	25.1µM*
Cc1ccc(-n2nnnc2CNC(=O)c2ccccc2)cc1C	2.3%	-8.5%
COc1cc(NC(=O)Cn2nnc(-c3ccc(C(F)(F)F)cc3)n2)c(C(=O)O)cc1OC	1.9%	?
Cc1ccc2nc(NC(=O)c3cccc(-c4cc5ccccc5oc4=O)c3)sc2c1	-3.5%	10µM*
Cc1ccc2c(c1)c1c3n2CCN(C(=O)CN2CCN(C)CC2)C3CCC1 (stereo not drawn)	-3.4%	-9.6%
COc1cc(NC(=S)NC(=O)c2c(OC)cccc2OC)ccc1NC(=O)c1cccs1	-6.7%	-14.5%
COc1ccc(Cn2c(CCC(=O)Nc3cccc(OC)c3)nc3cccnc32)cc1	-0.2%	23.4%
CC(C)c1ccc2c(c1)NC(c1ccncc1)=NC(c1cccs1)=N2	-9.1%	1.8%
CCOC(=O)C1=C(c2ccccc2)NC(=S)NC1c1cccc([N+](=O)[O-])c1 (stereo not drawn)	-5.9%	3.2%
CCOC(=O)c1sc(NC(=O)/C=C/c2c(F)cccc2Cl)nc1C	-7.6%	12.6µM*
COc1ccc(-c2csc(N3C(=O)CNC3=S)n2)cc1	-2.0%	?
O=C(/C=C/c1ccccc1)Nc1nc(-c2cccs2)ns1	-0.1%	20µM*
O=C(NNC(=S)NC(=O)c1cccs1)c1ccc(NC(=O)c2ccccc2)cc1	0.9%	20µM*
O=S(=O)(c1ccc(-c2nnc(SCc3nnc(-c4ccccc4)o3)o2)cc1)N1CCCC1	0.1%	?
C=CCc1c(C)nc2nc(SCC(=O)Nc3ccc(OCC)cc3)nn2c1C	8.0%	-6.7%
SMILES	Cruzain Triton	Cruzain inh noDet
COc1ccccc1/C=C/C=N/n1c(-c2ccc(C)cc2)n[nH]c1=S	-2.8%	10µM*
COc1ccc(-n2cccc2/C=C2/NC(=O)N(c3cccc(Cl)c3)C2=O)cc1	-4.4%	10µM*
COc1ccc(NS(=O)(=O)c2ccc(NS(=O)(=O)c3ccc4c(c3)OCCO4)cc2)cc1	-9.9%	1.7%
CCOC(=O)c1ccc(NC(=O)c2c(N3CCCC3=O)c3cc(OC)ccc3n2C)cc1	-16.2%	?
COc1cccc(OCC(=O)NC2CC(=O)N(c3cccc(OC)c3)C2)c1 (stereo not drawn)	-1.6%	4.9%
CCOC(=O)Cc1csc(NC(=O)COc2ccc(N(C)S(=O)(=O)c3ccc(C)cc3)cc2)n1	-5.4%	-7.0%
O=C(OCc1nc2scc(-c3ccccc3)c2c(=O)[nH]1)c1cccc([N+](=O)[O-])c1	-6.6%	25.1µM*
O=C(OCC(=O)N1CCc2ccccc2C1)c1ccc(N2CCOCC2)c([N+](=O)[O-])c1	-6.9%	4.5%
COc1ccc(S(=O)(=O)N2CCC(n3c(C)nc4cccnc43)CC2)cc1Cl	-1.8%	?
O=C(c1ccccc1Cl)n1nc(-c2ccco2)nc1NCc1cccs1	-3.1%	5.3%

Source: PubChem BioAssay (National Center for Advancing Translational Sciences (NCATS))
